{"source": "PubChem BioAssay (Tox21)", "note": "Records with an inconclusive call do not appear. Entries that show only a call come without a potency. Unmarked numbers belong to inactive results. The source made the active and inactive calls. The call rests on the fitted dose curve."}
{"target": "Progesterone receptor (Homo sapiens) (UniProt P06401)", "sequence (P06401 whole entry, looked up)": "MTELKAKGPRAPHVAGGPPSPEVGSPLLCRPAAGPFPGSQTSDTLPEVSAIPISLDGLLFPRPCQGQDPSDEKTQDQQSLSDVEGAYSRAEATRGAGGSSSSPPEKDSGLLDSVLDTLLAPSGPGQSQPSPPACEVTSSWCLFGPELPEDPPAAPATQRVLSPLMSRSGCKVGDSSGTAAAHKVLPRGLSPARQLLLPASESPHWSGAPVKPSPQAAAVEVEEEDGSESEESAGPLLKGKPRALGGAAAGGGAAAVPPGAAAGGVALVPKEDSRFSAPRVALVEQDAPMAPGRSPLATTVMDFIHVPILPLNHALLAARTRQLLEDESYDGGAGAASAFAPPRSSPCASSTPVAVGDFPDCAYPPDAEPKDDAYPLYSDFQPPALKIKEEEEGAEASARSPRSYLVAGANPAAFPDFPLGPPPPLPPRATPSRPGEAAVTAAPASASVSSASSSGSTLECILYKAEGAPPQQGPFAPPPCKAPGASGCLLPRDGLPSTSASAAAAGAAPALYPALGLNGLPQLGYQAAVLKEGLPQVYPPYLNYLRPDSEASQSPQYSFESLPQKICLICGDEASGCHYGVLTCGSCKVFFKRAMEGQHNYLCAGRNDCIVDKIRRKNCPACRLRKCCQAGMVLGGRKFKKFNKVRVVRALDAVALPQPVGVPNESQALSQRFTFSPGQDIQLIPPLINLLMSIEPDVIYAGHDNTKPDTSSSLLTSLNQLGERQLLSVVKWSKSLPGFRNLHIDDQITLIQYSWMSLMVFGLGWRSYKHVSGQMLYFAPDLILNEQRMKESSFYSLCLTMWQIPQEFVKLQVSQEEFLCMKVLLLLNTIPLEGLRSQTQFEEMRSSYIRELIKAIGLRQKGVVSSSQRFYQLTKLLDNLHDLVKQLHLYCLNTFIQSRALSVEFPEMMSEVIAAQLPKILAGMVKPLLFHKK", "assay": "qHTS assay to identify small molecule agonists of the progesterone receptor (PR) signaling pathway (AID 1346784); further: nearly all actives have a fitted effect of over 30% in size; further: potency means the concentration at half of the fitted maximal effect", "conditions": "PR-UAS-bla HEK293T, beta-lactamase FRET ratio, 16 h; series mostly up to 92.4 µM", "excerpt": "U.S. Tox21 Program National Center for Advancing Translational Sciences [NCATS] NIH Chemical Genomics Center [NCGC] U.S. Environmental Protection Agency [EPA] National Institutes of Environmental Health Sciences [NIEHS] National Toxicology Program [NTP] U.S. Food and Drug Administration [FDA] […] Endocrine disrupting chemicals (EDCs) and their interactions with steroid hormone receptors like PR causes disruption of normal endocrine function. To identify the compounds that activate PR signaling, a PR-UAS-bla GripTite cell line i.e. PR-UAS-bla HEK 293T (Invitrogen, Carlsbad, CA, USA) containing a beta-lactamase reporter gene under the control of an Upstream Activator Sequence (UAS) was used to screen Tox21 10K compound library.\nTox21 Assay Protocol Summary: PR-UAS-bla HEK 293T cells were dispensed at 3,000 cells/5 uL of assay medium containing 2% charcoal stripped FBS per well into black wall/clear-bottom 1536-well plates using a Multidrop Combi (ThermoFisher Scientific, Waltham, MA) dispenser. After the assay plates were incubated at a 37C and 5% CO2 for 6hr, 23 nL of compounds dissolved in DMSO, positive controls or DMSO only was transferred to the assay plate by a Pintool station (Kalypsys, San Diego, CA). The plates were incubated at 37C and 5% CO2 for 16hr. Then 1 uL of LiveBLAzer B/G FRET substrate was added using a BioRAPTR FRD (Flying Reagent Dispenser, Aurora Discovery, San Diego, CA). After the plates were incubated at room temperature for 2 hours, fluorescence intensity was measured by an Envision plate reader (PerkinElmer, Shelton, CT)."}
{"compound": "CCOC(=O)C1=C(C)NC(C)=C(C(=O)OC)C1c1cccc(Cl)c1Cl", "note": "(stereo not given)", "Potency": "inactive"}
{"compound": "CCC(C)COC(C)=O", "note": "(stereo not given)", "Potency": "inactive"}
{"compound": "c1ccc2c(c1)CCc1ccccc1N2", "Potency": "inactive"}
{"compound": "CN(C)CCC=C1c2ccccc2C=Cc2ccccc21", "Potency": "inactive"}
{"compound": "CC1(C)O[C@@H]2C[C@H]3[C@@H]4C[C@H](F)C5=CC(=O)C=C[C@]5(C)[C@H]4[C@@H](O)C[C@]3(C)[C@]2(C(=O)CO)O1", "Potency": "11.9 nM (active)"}
{"compound": "CCCCCCCCC(CCCCCC)C(=O)O", "note": "(stereo not given)", "Potency": "inactive"}
{"compound": "Cc1cc(=O)c2c(O)c3c(O)cc(=O)c4c3c3c(cc(O)c1c23)C(C)(C)C=4O", "activation": "-2.51% [at 19 µM]"}
{"compound": "Nc1cccc2c1CN(C1CCC(=O)NC1=O)C2=O", "note": "(stereo not given)", "Potency": "inactive"}
{"compound": "C=C1c2cccc(O)c2C(O)=C2C(=O)[C@]3(O)C(O)=C(C(N)=O)C(=O)[C@@H](N(C)C)[C@@H]3[C@@H](O)[C@H]12", "Potency": "inactive"}
{"compound": "NNC(=O)CP(=O)(c1ccccc1)c1ccccc1", "Potency": "inactive"}
{"compound": "Nc1nnc(-c2ccc([N+](=O)[O-])o2)o1", "Potency": "inactive"}
{"compound": "c1csc(SSc2cccs2)c1", "Potency": "inactive"}
{"compound": "CCOC(=O)[C@H](CCc1ccccc1)N[C@@H](C)C(=O)N(CC(=O)O)C1Cc2ccccc2C1", "Potency": "inactive"}
{"compound": "CC(=O)OCCN(CCOC(C)=O)c1ccc(N=Nc2ccc([N+](=O)[O-])cc2C#N)cc1", "Potency": "inactive"}
{"compound": "c1ccc2sc(SN(C3CCCCC3)C3CCCCC3)nc2c1", "Potency": "inactive"}
{"compound": "CCCCN(CCCC)C(C(N)=O)c1ccc(OC)cc1", "note": "(stereo not given)", "Potency": "inactive"}
{"compound": "CCC1CO1", "note": "(stereo not given)", "Potency": "inactive"}
{"compound": "CCn1cc(C(=O)O)c(=O)c2cc(F)c(N3CCNCC3)cc21", "Potency": "inactive"}
{"compound": "Cc1[nH]cnc1CN1CCc2c(c3ccccc3n2C)C1=O", "Potency": "inactive"}
{"compound": "C[C@@H]1CC(=O)NN=C1c1ccc(NN=C(C#N)C#N)cc1", "Potency": "inactive"}
{"compound": "COc1ccccc1N1CCN(CCCCNC(=O)c2ccc(-c3ccc(C(C)=O)cc3)cc2)CC1", "Potency": "inactive"}
{"compound": "CCOC(=O)c1ccc(I)cc1", "Potency": "5500 nM (active)"}
{"compound": "CC(=O)[C@H]1[C@H](C#N)C[C@H]2[C@@H]3CC=C4C[C@@H](O)CC[C@]4(C)[C@H]3CC[C@@]21C", "Potency": "inactive"}
{"compound": "O=C(OCC(O)CO)c1ccccc1Nc1ccnc2cc(Cl)ccc12", "note": "(stereo not given)", "Potency": "inactive"}
{"compound": "NCCNCCO", "Potency": "inactive"}
{"compound": "Nc1ccc(N=Nc2ccccc2)c(N)c1", "Potency": "inactive"}
{"compound": "O=C(Cn1ccnc1[N+](=O)[O-])NCCO", "Potency": "inactive"}
{"compound": "CN(C(=O)CN(CCO)CC(=O)N(C)C(C)(C)Cc1ccccc1)C(C)(C)Cc1ccccc1", "Potency": "inactive"}
{"compound": "COc1cc(C(=O)NC2CCN(C)CC2)ccc1Nc1ncc2c(n1)N(C1CCCC1)CC(F)(F)C(=O)N2C", "Potency": "inactive"}
{"compound": "CC1=C(Br)C(=O)C(Br)=C/C1=C(/c1ccccc1S(=O)(=O)O)c1cc(Br)c(O)c(Br)c1C", "Potency": "inactive"}
{"compound": "CO[C@]1(NC(=O)CSC(F)F)C(=O)N2C(C(=O)O)=C(CSc3nnnn3CCO)CO[C@H]21", "Potency": "inactive"}
{"compound": "CCOc1ccc(Cc2nccc3cc(OCC)c(OCC)cc23)cc1OCC", "Potency": "inactive"}
{"compound": "O=C(O)c1ccc(OCCCOc2ccc(C(=O)O)cc2)cc1", "Potency": "inactive"}
{"compound": "CC1(C)[C@@H](OC(=O)CCC(=O)O)CC[C@]2(C)[C@H]3C(=O)C=C4[C@@H]5C[C@@](C)(C(=O)O)CC[C@]5(C)CC[C@@]4(C)[C@]3(C)CC[C@@H]12", "Potency": "inactive"}
{"compound": "Cc1ccc(OC(=O)c2ccccc2O)cc1", "Potency": "inactive"}
{"compound": "CCCCCCNC(=O)n1cc(F)c(=O)[nH]c1=O", "Potency": "inactive"}
{"compound": "CCCCCCC(C)(C)C(=O)O", "Potency": "inactive"}
{"compound": "CC(C)Nc1cccnc1N1CCN(C(=O)c2cc3cc(NS(C)(=O)=O)ccc3[nH]2)CC1", "Potency": "inactive"}
{"compound": "CN1C(=O)OC(C)(C)C1=O", "Potency": "inactive"}
{"compound": "CCCCC(CC)CN", "note": "(stereo not given)", "Potency": "inactive"}
